Several values for one entry are separate records, joined by “and”; a condition that tells them apart may be missing. Identical values can stand only once. Inconclusive results are not listed. Activity calls are given as the source filed them. Unless noted, calls follow the shape of the dose curve; as a rule, active = well fitted curve in the direction sought with a large enough effect in the repeat runs; inconclusive = weak or mixed curves; inactive = no such curve, though single readings can be large; an effect the other way counts as inactive or inconclusive.
What was measured:
[1] = qHTS assay to identify small molecule agonists of H2AX (AID 1224845; active = well fitted activation curve with a large enough effect in the signal ratio in the repeat runs, not every such curve was filed as active; the % refers to the signal ratio)
Procedure, shortened: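 Phospho-H2AX Ser139 measured by HTRF (ex 320 nm; em 665 and 620 nm) after 24 hr antibody incubation. Compounds, 15 concentrations, 0.76% DMSO, were applied to CHO-K1 cells for 3hr at 37C before lysis.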

[2] = qHTS assay to identify small molecule agonists of the hypoxia (HIF-1) signaling pathway (AID 1224846; active = well fitted activation curve with a large enough effect in the signal ratio in the repeat runs, not every such curve was filed as active; the % refers to the signal ratio)
Procedure, shortened: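 Hypoxia-pathway activation was scored as increased beta-lactamase from an HRE-controlled reporter in ME-180 cells; plated at 2,000 cells per well with 0.5% dialyzed FBS, they were exposed 17 hrs to compounds and then given CCF4-AM.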

[3] = qHTS assay to identify small molecule antagonists of the estrogen related receptor (ERR) signaling pathway from Tox21 library (AID 1224848); also: nearly all actives have a fitted effect of over 50% in size
Procedure, shortened: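 Antagonist-mode screen of the Tox21 10K library in an NTP-provided ERR reporter cell line; 18 h compound exposure at 37 C, luminescence measured with ONE-Glo.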

[4] = qHTS assay to identify small molecule agonists of the estrogen related receptor (ERR) signaling pathway from Tox21 library (AID 1224849; calls by dose curve; also: nearly all actives have a fitted effect of over 15% in size); conditions: ERR reporter cell line, ONE-Glo luciferase, 18 h
Procedure, shortened: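 Six hours post-seeding at 37 C/5% CO2, ERR cells receive DMSO-solubilised compounds; after 18 h at 37 C, ONE-Glo reagent is applied and luminescence recorded.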

[5] = qHTS RealTime-Glo MT Cell Viability Assay in HepG2 cells - 24 hour (AID 1224867); also: nearly all actives have a fitted effect of over 50% in size
Procedure, shortened: (§1)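 Tox21 10K library screened in qHTS format on HepG2 cells carrying RealTime-Glo reagents. Compounds were added after a 5 h preincubation, and the luminescent signal from continuous culture was measured repeatedly during 40 h treatment.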

[6] = qHTS RealTime-Glo MT Cell Viability Assay in HEK293 cells - 32 hour (AID 1224868); also: top concentration of the series differs between compounds; nearly all actives have a fitted effect of over 50% in size
Procedure, shortened: (§2)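 Luminescence generated by NanoLuc from substrate produced by living HEK293 cells served as the viability signal. Each value reflects the reading at its stated time point during continuous 40 h compound exposure at 37 C.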

[7] = A CellTox Green Cytotoxicity Assay to monitor cytotoxicity in HEK293 cells - 0 hour (AID 1224869); also: nearly all actives have a fitted effect of over 50% in size
Procedure, shortened: (§3)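 Seeding of HEK293 cells together with cytotoxicity dye preceded a 5 h incubation at 37 C/5% CO2. Test compounds in DMSO were then added and fluorescence monitored across 40 h.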

[8] = qHTS RealTime-Glo MT Cell Viability Assay in HepG2 cells - 40 hour (AID 1224870); also: nearly all actives have a fitted effect of over 50% in size
Procedure, shortened: (§4)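 Real-time viability: cells seeded at 600 per well together with NanoLuc and cell-permeant prosubstrate, compounds added after 5 h incubation. Luminescence tracked at 0, 8, 16, 24, 32 and 40 h of exposure.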

[9] = A CellTox Green Cytotoxicity Assay to monitor cytotoxicity in HEK293 cells - 40 hour (AID 1224871); also: nearly all actives have a fitted effect of over 45% in size
Procedure, shortened: as §3

[10] = qHTS RealTime-Glo MT Cell Viability Assay in HEK293 cells - 16 hour (AID 1224872)
Procedure, shortened: as §2

[11] = qHTS RealTime-Glo MT Cell Viability Assay in HepG2 cells - 8 hour (AID 1224873); also: nearly all actives have a fitted effect of over 55% in size
Procedure, shortened: as §4

[12] = qHTS RealTime-Glo MT Cell Viability Assay in HEK293 cells - 40 hour (AID 1224874); conditions: RealTime-Glo luminescence; max response: stronger effect = lower value; also: nearly all actives have a fitted effect of over 50% in size
Procedure, shortened: (§5)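 Tox21 screen in HEK293 using RealTime-Glo MT chemistry, with cells and reagent co-dispensed. Luminescence proportional to viable cell number was captured at intervals during 40 h compound exposure at 37 C.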

[13] = A CellTox Green Cytotoxicity Assay to monitor cytotoxicity in HEK293 cells - 24 hour (AID 1224875); also: nearly all actives have a fitted effect of over 45% in size
Procedure, shortened: as §3

[14] = A CellTox Green Cytotoxicity Assay to monitor cytotoxicity in HepG2 cells - 16 hour (AID 1224876); also: nearly all actives have a fitted effect of over 45% in size
Procedure, shortened: (§6)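 Nonlytic assay: viable cells exclude the dye, so fluorescence scales with cell death. HepG2 at 600 cells/well, compounds added after 5 h, signal read across 40 h.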

[15] = qHTS RealTime-Glo MT Cell Viability Assay in HepG2 cells - 32 hour (AID 1224877); also: nearly all actives have a fitted effect of over 55% in size
Procedure, shortened: as §1

[16] = A CellTox Green Cytotoxicity Assay to monitor cytotoxicity in HepG2 cells - 24 hour (AID 1224878); also: nearly all actives have a fitted effect of over 45% in size
Procedure, shortened: as §6

[17] = A CellTox Green Cytotoxicity Assay to monitor cytotoxicity in HepG2 cells - 40 hour (AID 1224879); also: nearly all actives have a fitted effect of over 40% in size
Procedure, shortened: as §6

[18] = qHTS RealTime-Glo MT Cell Viability Assay in HEK293 cells - 0 hour (AID 1224880)
Procedure, shortened: as §5

[19] = A CellTox Green Cytotoxicity Assay to monitor cytotoxicity in HEK293 cells - 32 hour (AID 1224881); also: nearly all actives have a fitted effect of over 40% in size
Procedure, shortened: as §3

[20] = qHTS assay to identify small molecule agonists of H2AX - cell viability counter screen (AID 1224847; calls by dose curve;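 also: wild-type CHO-K1 cells; top concentration of the series differs between compounds; nearly all actives have a fitted effect of over 30% in size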)
Procedure, shortened: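 For this counter screen, overnight-attached CHO-K1 cells received test compounds (15 concentrations, 0.76% DMSO final); 3 hr later at 37C, CellTiter-Glo reagent was added and luminescence recorded after 30 min at room temperature.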
% is scaled to controls: 0 for no effect and ±100 for the full control effect.

O=C(O)c1ccc(=O)[nH]c1
inactive: Potency [1] | outcome [2] | Potency [3] | activity change, positive = activation ([4]; at 42.5 µM (top of the series)) 5.02% | Potency [5] | Potency [6] | Potency [7] | Potency [8] | Potency [9] | Potency [10] | Potency [11] | max response [12] 5.8% | Potency [13] | Potency [14] | Potency [15] | Potency [16] | Potency [17] | outcome [18] | Potency [19]

C[N+]1(CCC(C(N)=O)(c2ccccc2)c2ccccc2)CCCCC1
inactive: Potency [1] | outcome [2] | Potency [20] | Potency [6] | Potency [7] | Potency [8] | Potency [9] | Potency [10] | Potency [14] | Potency [15] | Potency [16] | Potency [17] | outcome [18] | Potency [19]

CCCC(C)(COC(N)=O)COC(=O)NC(C)C (configuration not stated)
inactive: Potency [1] | outcome [2] | Potency [3] | activity change, positive = activation ([4]; at 42.5 µM (top of the series)) 0.487% | activity change, positive = activation ([4]; at 92.4 µM (top of the series)) -2.02% | Potency [5] | Potency [7] | Potency [8] | Potency [9] | Potency [10] | Potency [11] | max response [12] -11.3% and 0.58% | Potency [13] | Potency [14] | Potency [15] | Potency [17] | outcome [18] | Potency [19]

COc1cc(CC#N)cc(OC)c1OC
inactive: Potency [1] | outcome [2] | Potency [5] | Potency [6] | Potency [7] | Potency [8] | Potency [9] | Potency [10] | Potency [11] | max response [12] 0.767% | Potency [13] | Potency [14] | Potency [15] | Potency [16] | Potency [17] | outcome [18]

COP(=O)(OC)OC(Br)C(Cl)(Cl)Br (configuration not stated)
inactive: Potency [1] | outcome [2] | Potency [5] | Potency [7] | Potency [8] | Potency [11] | Potency [13] | Potency [14] | Potency [15] | Potency [16] | Potency [17] | outcome [18] | Potency [19]

O=C(N/N=C/c1ccc([N+](=O)[O-])o1)c1cc([N+](=O)[O-])cc([N+](=O)[O-])c1O
inactive: Potency [1] | outcome [2] | Potency [5] | Potency [6] | Potency [7] | Potency [8] | Potency [9] | Potency [10] | Potency [11] | max response [12] 8.45% | Potency [13] | Potency [14] | Potency [15] | Potency [16] | Potency [17] | outcome [18] | Potency [19]

C[C@H]1O[C@H](OC2[C@@H](O)[C@@H](O)C(O)[C@H](O)[C@H]2O)[C@@H](N)C[C@@H]1N=C(N)C(=O)O (some centres not stated)
inactive: Potency [1] | outcome [2] | Potency [20] | Potency [6] | Potency [8] | Potency [9] | Potency [10] | Potency [11] | max response [12] 5.07% | Potency [13] | Potency [14] | Potency [15] | Potency [17] | outcome [18] | Potency [19]

Reference: PubChem BioAssay (Tox21)
